Among the data in PubChem BioAssay (NCATS) are Potency, activity change, negative = cytotoxicity and outcome values, retold here.

Each structure is given as a SMILES string. Results filed as inconclusive are left out. Entries that show only a call come without a potency. Active and inactive are the calls of the source. Calls follow the shape of the dose curve; as a rule, active = well fitted inhibition curve with a large enough effect; inconclusive = small, poorly fitted or top-dose-only effect; inactive = flat fitted curve, though single readings scatter.
Potency is read from the fitted curve at half-maximal effect.

The assay can be described thus: P-glycoprotein substrates identified in KB-8-5-11 adenocarcinoma cell line, qHTS therapeutic library screen (AID 1346987). Also: nearly all actives have a fitted effect of over 65% in size. To be noted: KB-8-5-11 (P-gp overexpressing) viability, CellTiter-Glo, 72 h; series mostly up to 44.5 µM. The method, boiled down: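 In this qHTS, P-gp-rich KB-8-5-11 cells received library compounds across a concentration range. Viability was quantified by luminescence after 72 h at 37 degree C.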
Background: Quantitative high-throughput screening tests each substance at several concentrations.
Turning to `CC1(O)CCC2C(C(=O)O)=COC(OC3OC(CO)C(O)C(O)C3OC(=O)/C=C/c3ccc(O)cc3)C21` (stereo not given), the Potency entry was “inactive”.
Take `CCNC(=O)[C@H]1O[C@H](n2cnc3c(NCC(c4ccccc4)c4ccccc4)nc(C(=O)NCCNC(=O)NC4CCN(c5ccccn5)CC4)nc32)[C@H](O)[C@@H]1O`: the Potency entry is “inactive”.
Consider `CC1CCC2(C(=O)OC3OC(CO)C(O)C(O)C3O)CCC3(C)C(=CCC4C5(C)CC(O)C(O)C(C)(C(=O)O)C5CCC43C)C2C1(C)O` (stereo not given), for which the Potency result is “inactive”.
Take `O=C(NN1CCCCC1)c1nn(-c2ccc(Cl)cc2Cl)c(-c2ccc(C#Cc3ccc(C(F)(F)F)cc3)s2)c1CNS(=O)(=O)N1CCCC1`: the Potency result was “inactive”.
On to `CC(=O)O[C@@H]1[C@@H](OC(=O)/C=C/c2ccccc2)[C@H](C)O[C@@H](O[C@H]2[C@@H]3C=CO[C@@H](O[C@@H]4O[C@H](CO)[C@@H](O)[C@H](O)[C@H]4O)[C@@H]3[C@@]3(CO)O[C@@H]23)[C@@H]1OC(C)=O`, for which the Potency entry is “inactive”.
As for `C=CC1C(O[C@@H]2O[C@H](CO)[C@@H](O)[C@H](O)[C@H]2O)OC=C(C(=O)OC)C1Cc1nccc2c1[nH]c1ccccc12` (stereo not given in full), the Potency result was “inactive”.
Same read-out and setting: under `O=C(/C=C/c1ccc(O)cc1)OC[C@]12O[C@H]1[C@@H](O)[C@@H]1C=CO[C@@H](O[C@@H]3O[C@H](CO)[C@@H](O)[C@H](O)[C@H]3O)[C@@H]12` stands “inactive”.
Regarding `CC1(C)CC2C3=CCC4C5(C)CCC(OC6OC(C(=O)O)C(O)C(O)C6OC6OC(CO)C(O)C(O)C6OC6OC(CO)C(O)C(O)C6O)C(C)(CO)C5CCC4(C)C3(C)CCC2(C)C(OC2OCC(O)C(OC3OC(CO)C(O)C(O)C3O)C2O)C1O` (stereo not given), the activity change, negative = cytotoxicity was 1.76% [at 9.29 µM] (inactive).
Consider `CC1CCC2C(C)(C)CC(C)(CO)C2(O)C1C(=O)O` (stereo not given), for which the Potency result is “inactive”.
Still for that read-out and setting: then `C[C@@H]1CCC2C(C)(C)[C@H](O)CC[C@]2(C)[C@@]12Cc1c(O)cc3c(c1O2)CN(CCO)C3=O` (stereo not given in full), with “inactive”; and `Cn1c(=O)cc(N2CCCC(N)C2)n(Cc2ccccc2C#N)c1=O` (stereo not given), with “inactive”.
Turning to `C[C@@H]1O[C@@H](O[C@H]2[C@H](O[C@H]3[C@H](O[C@H]4CC[C@@]5(CO)C(CC[C@]6(C)C5CC=C5C7CC(C)(C)C[C@@H](O)[C@]7(C)CC[C@]56C)C4(C)C)O[C@H](C(=O)O)[C@@H](O)[C@@H]3O)OC[C@@H](O)[C@@H]2O)[C@H](O)[C@H](O)[C@H]1O` (stereo not given in full), the outcome is “inactive [at 9.29 µM]”.
`COc1cc(C[C@H]2COC(=O)[C@@H]2Cc2ccc(O)c(OC)c2)ccc1O`: the Potency result is “inactive”.
As for `C=C[C@H]1[C@H](O[C@@H]2O[C@H](CO)[C@@H](O)[C@H](O)[C@H]2O)OC=C2C(=O)OCC[C@]21O`, the Potency result was “inactive”.
Still for that read-out and setting: under `C=C1CCC2C(C)(C(=O)O)CC(O)CC2(C)C1CC/C(C)=C/C(=O)O` (stereo not given) stands “inactive”.
For the molecule `C=C(C)[C@@H]1CC[C@](C)(O)[C@@H](OC(=O)c2ccccc2)C1`, the Potency entry was “inactive”.
Take `C=C1C2(CCC(=O)OC2(C)C)CC(OC(=O)/C(C)=C/C)C2(C)C13OC14C(=O)OC(C)(C(=O)C12C(=O)OC4C)C3OC(C)=O` (stereo not given): the Potency entry was “inactive”.
The same measure, in the same setting: then `COC1(CC(C)C)NC(=O)C(O)(Cc2ccccc2)NC1=O` (stereo not given), with “inactive”; and `NCc1c[nH]c(=S)n1C1CCc2c(F)cc(F)cc2C1` (stereo not given), with “inactive”; and `COc1cc(/C=C/C(=O)OC(C)(C)C(OC2OC(CO)C(O)C(O)C2O)C(=O)OCc2ccc(OC3OC(CO)C(O)C(O)C3O)cc2)ccc1O` (stereo not given), with “inactive”.
Take `C[C@@H]1O[C@@H](OC[C@H]2O[C@@H](OCC3CCC4CC3C4(C)C)[C@H](O)[C@@H](O)[C@@H]2O)[C@H](O)[C@H](O)[C@H]1O` (stereo not given in full): the Potency result is “inactive”.
Same read-out and setting: under `OCc1ccccc1O[C@@H]1O[C@H](CO)[C@@H](O)[C@H](O)[C@H]1O` stands “inactive”.
Same read-out and setting: then `CC(NCc1ccc(OCc2cccc(F)c2)cc1)C(N)=O` (stereo not given), with “inactive”; and `COc1ccc([C@@H]2N[C@H](C(=O)O)Cc3c2[nH]c2ccccc32)cc1CN1CCN(c2ccccc2F)CC1`, with “inactive”.
On to `C=C(C)C(C)C1OC23CC4(CO2)C(CCC2C5(C)CCC(OC6OCC(O)C(OC7OC(CO)C(O)C(OC8OCC(O)C(O)C8O)C7O)C6OC6OC(CO)C(O)C6O)C(C)(C)C5CCC24C)C3C(C)(O)C1OC(C)=O` (stereo not given), for which the activity change, negative = cytotoxicity was 3.91% [at 9.29 µM] (inactive).
With `COC(=O)C1=CO[C@@H](O[C@@H]2O[C@H](CO)[C@@H](O)[C@H](O)[C@H]2O)[C@@H]2[C@@](C)(O)[C@@H](O)C[C@]12O`, the Potency result is “inactive”.
Turning to `Cc1cn2c(N)c(Cl)cc(C(=O)NCC3CCN(CC(C)C)CC3)c2n1`, the Potency entry was “inactive”.
Same read-out and setting: then `COc1cccc2c1CCC[C@H]2CN(C)CCc1ccc2ccoc2c1`, with “inactive”; and `O=C(c1ccc(F)cc1)C1CCN(CCn2c(=O)nc3n(c2=O)CCCC3)CC1`, with “inactive”.
Consider `C=C1CC2C3(C)C(O)CC(=O)C(C)(C)C3C(OC(C)=O)C(OC(C)=O)C2(C)C2C(=O)OC(C)(C(=O)OC)C(=O)C12C` (stereo not given), for which the Potency entry is “inactive”.
As for `COc1cc2c(Nc3ccc(Cl)c(Cl)c3F)ncnc2cc1OCC1C[C@@H]2CN(C)C[C@@H]2C1` (stereo not given in full), the Potency is 18.4 µM (active).
The same measure, in the same setting: then `C[C@]12CCC(=O)C=C1[C@@H](O)C[C@@H]1[C@@H]2[C@@H](O)C[C@@]2(C)[C@H]1CC[C@]2(O)C(=O)CO`, with “inactive”; and `C[C@]1(OC(=O)/C=C/c2ccccc2)C[C@H](O)[C@]2(O)C=CO[C@@H](O[C@@H]3O[C@H](CO)[C@@H](O)[C@H](O)[C@H]3O)C12` (stereo not given in full), with “inactive”.
Regarding `CCC[C@@H]1C[C@@H](C(=O)N[C@@H]([C@H]2O[C@H](SC)[C@H](OP(=O)(O)O)[C@@H](O)[C@H]2O)[C@H](C)Cl)N(C)C1`, the Potency entry was “inactive”.
The same measure, in the same setting: then `C=C1[C@@H]2CC[C@@]3(C)[C@H](c4ccoc4)OC(=O)C[C@]13O[C@H]1CC(=O)C(C)(C)[C@H](CC(=O)OC)[C@]12C`, with “inactive”.
`CCC(C)(O)C(O)C(=O)OCc1ccc(O[C@@H]2O[C@H](CO)[C@@H](O)[C@H](O)[C@H]2O)c(OC)c1` (stereo not given in full): the Potency result is “inactive”.
The same measure, in the same setting: then `C=C1CC2C3(C)C(OC(C)=O)CC(=O)OC(C)(C)C3C(O)C(OC(C)=O)C2(C)C2C(=O)OC(C)C(=O)C12C` (stereo not given), with “inactive”.
With `C[C@@H]1O[C@@H](O[C@H]2[C@H](O[C@H]3[C@H](O[C@H]4CC[C@@]5(C=O)C(CC[C@]6(C)C5CC=C5C7CC(C)(C)C[C@@H](O)[C@]7(C)CC[C@]56C)C4(C)C)O[C@H](C(=O)O)[C@@H](O)[C@@H]3O)OC[C@@H](O)[C@@H]2O)[C@H](O)[C@H](O)[C@H]1O` (stereo not given in full), the activity change, negative = cytotoxicity is 5.8% [at 9.29 µM] (inactive).
Consider `COc1ccc(C(=O)O[C@H]2CC(C)=CC[C@@]3(C)[C@@H](OC(C)=O)C[C@@](O)(C(C)C)[C@H]23)cc1`, for which the Potency entry was “inactive”.
For the molecule `CN1C(=O)N[C@@H](Cc2c[nH]c3c(Cl)cccc23)C1=O`, the Potency result is “inactive”.
